Results on 67 sequences are retold here after PubChem BioAssay AID1159506 (National Center for Advancing Translational Sciences (NCATS), 2015).

In all, about 59,000 sequences were measured (the read-out: median about -0.00055, lowest 2% from about -2 on). Shown is part of a subset that was picked to be rich in the lowest values.

The test in a line: Identification of proteins required for the processing of the EWS-FLI1 nascent transcript.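 Also: robust z of luciferase light less the median z of siRNAs with the same seed.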 To be noted: TC32 Ewing sarcoma NR0B1-luc vs CMV-luc (EWS-FLI1 target promoter against control promoter), 48 h; screened at 20 nM (by protocol). As to the method: Ewing sarcoma (ES) cells depend on the EWS-FLI1 fusion transcription factor for cell survival. Using an assay of EWS-FLI1 activity and genome-wide siRNA screening we have identified proteins required for the processing of the EWS-FLI1 nascent transcript. Parallel genome-wide siRNA-mediated RNAi screens were conducted in Ewing sarcoma TC32 cell lines expressing a luciferase (luc) reporter protein driven by either the promoter of the EWS-FLI1 target gene NR0B1 (TC32-NR0B1-luc) or the CMV promoter (TC32-CMV-luc). Luciferase activity was assessed 48 hours post siRNA-transfection.
Twenty microl of serum-free media containing Lipofectamine RNAiMax (0.05 microl) was added to wells containing siRNA (0.8 pmol). Lipid and siRNA were allowed to complex for 45 min at ambient temperature before addition of 600 cells in RPMI-1640, 20% FBS to yield final transfection mixtures containing 20 nM siRNA in RPMI-1640, 10% FBS. Luciferase expression was measured using OneGlo (Promega, Madison, WI). The genome-wide screening campaign was conducted using Ambion's human genome library version 4.1 (Ambion, Austin TX). This library targets approximately 21000 human genes, three siRNAs per gene. Each siRNA is arrayed in an individual well of a 384-well plate. Parallel transfections were conducted in TC32-NR0B1-luc and TC32-CMV-luc cell lines and luciferase expression (OneGlo, Promega) was assayed 48 h later on a PerkinElmer Envision 2104 Multilabel plate reader (PerkinElmer, Waltham, MA). Qiagen's AllStars Negative control was incorporated on all screening plates for normalization (16 wells per plate). Qiagen, Germantown, MDsiGL4 was incorporated as a positive transfection control (16 wells per plate) on all plates. […] The raw luciferase data for the NR0B1- and CMV-luc screens were normalized and z-score-MAD transformed using standard methods (Chung et al., 2008). The miRNA-like seed sequence of every siRNA was determined and the median z-score for all siRNA sequences with the same seed sequence was calculated. This z-score was subtracted from the z-score associated with each siRNA with that seed sequence to generate a seed-adjusted z-score value (Z) that was used when the results for the three siRNAs corresponding to each gene were compared (Marine et al., 2012)
In the case of UUUCUGAGGAGACAACUCU against ANKRD36B, the seed-corrected z-score is 0.345.

UUGUAAGCUGGAUCGAUCC against ACACB returned a seed-corrected z-score of 0.0997.

UUGUGCACCACGAGCAUGG against B3GNT7 gave a seed-corrected z-score of -1.07.

ACAUAUACUGGUAACACUG against SH3GLB1 had a seed-corrected z-score of -0.404.

UCUGGAUCAAAGGGUGUUG against TMEM134 gave a seed-corrected z-score of -4.42.

In the case of UCAGAGUUGGUGACUAUGC against MUC21, the seed-corrected z-score was 0.222.

On to UAAAGAUCAAUUCGCUUUG against GLRB, for which the seed-corrected z-score was -0.775.

For the sequence AUAGACAACUUUGAGGUCC against AP1S1, the seed-corrected z-score was -0.000301.

UUUGAGGCCGUUGAGGGUG against ELAVL3 had a seed-corrected z-score of -0.487.

In turn, UUCGAUAGAGAACAAGUCG against FBXL4 returned a seed-corrected z-score of -1.24.

Sequence UUUAUAUUCAAUGGGCUUC against FAM45A came in with a seed-corrected z-score of -0.523.

Regarding UUCUGGUUUGUUUUCAGGC against BAG3, the seed-corrected z-score was -2.98.

As to UCUAAUUCCAGGUAAAUUU against GOLT1B, the seed-corrected z-score was 0.519.

Regarding AUAGGCUUCGUUAAUGAGC against YJEFN3, the seed-corrected z-score came to 1.04.

UGAACUAUUGGAAUGUCUC against SEC11C returned a seed-corrected z-score of 0.165.

With ACUGUUCCCAACAAGGUCC against UBXN4, the seed-corrected z-score is 1.66.

The sequence UUUGAUAUGAUGUUCCACC against DDX50 returned a seed-corrected z-score of -0.378.

With UAUUCAGCAUUCUCUAUCU against DDAH2, the seed-corrected z-score is -0.379.

In the case of UGCAUUUCUAUAUUCAACC against TLE4, the seed-corrected z-score came out at -0.442.

UUCUGAGCAGGUUCUACUG against SGOL1 had a seed-corrected z-score of -2.98.

AUCAAUUUGUCCUCCAUCC against RNPS1P1: the seed-corrected z-score is -0.331.

UCUUCAGCCGCAUCGAUCU against TNNI2 came in with a seed-corrected z-score of 0.556.

In turn, AUUUGGGACACUCAAAGGG against ZBTB48 registered a seed-corrected z-score of -0.672.

AGAGUUUCUGGUAUAGACC against TAS2R38 came in with a seed-corrected z-score of -2.98.

In turn, UAGCAUGAAACUUUUGUUG against STK35 returned a seed-corrected z-score of 0.199.

Consider UGACGUAUAUCAAUGCUCC against RRAGC, for which the seed-corrected z-score was determined as -0.322.

On to UUCGGAACCGGAGAUCCCA against RIPK4, for which the seed-corrected z-score came to -0.395.

UAAAGGCAUAGUUUCCCUG against RGS7BP displayed a seed-corrected z-score of -2.71.

Consider UGCCGAACCACUUCCAGAG against TNRC18P2, for which the seed-corrected z-score was -1.02.

UCAGGUUCAGCAGGAAGUG against ADAMTS10 registered a seed-corrected z-score of -0.537.

For the sequence UAGGAGAUAGCGAUGACCA against NPBWR1, the seed-corrected z-score came to 0.302.

As to UCUGUUCAAUACUUAAACC against PRUNE2, the seed-corrected z-score is -0.544.

Sequence AUACCUGCUAAUGUCAUCC against ERCC6 displayed a seed-corrected z-score of -3.8.

As for UAUUGUGCAAUUUGGUGGG against KLF13, the seed-corrected z-score came to 0.422.

For UUUCCGUACAUGAAGCAGC against AGBL5, the seed-corrected z-score is -0.0403.

Turning to UCGGUAACAAAAAUUAGUG against RNF217, the seed-corrected z-score came out at 0.42.

As for UAUCGUGAAACAGACUUCC against SND1, the seed-corrected z-score stood at 0.0523.

In turn, UCCUGGAUGCGAUUUAUGG against DDRGK1 had a seed-corrected z-score of -0.145.

For UGUUGUUCUUGACUGACUG against SNRPD2P1, the seed-corrected z-score is -4.32.

In turn, UUCAAUUCCAGCAACAUAA against CLDND1 returned a seed-corrected z-score of -0.35.

AAUGCGACGAGACAAGAUG against WASF2: the seed-corrected z-score stood at 0.812.

The sequence UCUGAUAGCAAUAACUUGG against PPCS returned a seed-corrected z-score of -0.294.

UAAGGUUCGGAUAUGGGUA against C9orf24 returned a seed-corrected z-score of -0.108.

UAUGUAUCUACCCAUCCGC against ATG3 displayed a seed-corrected z-score of -1.27.

Sequence UUCUGGUAUACGUGUUUCG against TNFSF8 registered a seed-corrected z-score of 0.471.

The sequence UUGGUAUCCAAAGACGAUG against RTKN2 returned a seed-corrected z-score of -0.918.

On to AUCGGUAUAGUUGAUGCAC against SCN10A, for which the seed-corrected z-score was 0.0881.

Sequence UUUGUUACUUUGUCCAUUC against ARMC9 came in with a seed-corrected z-score of -0.253.

As to AAACGAUCAUGGUCUCUGC against COPA, the seed-corrected z-score is -3.42.

UCUCUCAUCAAUAUGCUCU against MTHFD2: the seed-corrected z-score is 0.352.

AAAGGUCAAUUCUUGAUGG against OR2L8 showed a seed-corrected z-score of 1.81.

Take AACGUGUAGAUCUUCAUGA against UBXN6: the seed-corrected z-score worked out at -1.15.

UUGUUGUAAAGCACGAUGU against CHRNB4: the seed-corrected z-score was -0.439.

In turn, AUACAUCCGAUUAAGAGGC against SERINC5 yielded a seed-corrected z-score of -2.74.

For the sequence UACGAUUCUUGAGUGGAAG against BACH1, the seed-corrected z-score was 0.239.

In the case of UUUGCAGUCGCAAUAGUCA against PRKCSH, the seed-corrected z-score is -0.0915.

Turning to UUCGGUUCAAGUUUAGCAG against TM9SF2, the seed-corrected z-score amounted to -0.205.

Consider UUCCAUAUAGCAGUGCACU against NDUFAF1, for which the seed-corrected z-score stood at 1.09.

Consider AACCGAACAAAUGAAUAUC against TIA1, for which the seed-corrected z-score is -1.17.

In turn, AAAGUUUUCCCUUAUGAUG against MYADML2 gave a seed-corrected z-score of 0.381.

Sequence UCUGUUUUCAGGUCUUCCA against PMM1 had a seed-corrected z-score of 0.485.

For the sequence UUGCUUAACUACUCUGUGC against C9orf106, the seed-corrected z-score was -11.2.

Sequence AAACCAAACAAGGAUACCU against C20orf173 showed a seed-corrected z-score of 2.47.

In turn, UCAAGCUUCACUUUCUUCC against DNAJC17 gave a seed-corrected z-score of 1.06.

The sequence AAAGGGACACUGAUUCAGU against TRAM1 returned a seed-corrected z-score of -2.59.

Take UUCUUGUUGGAUAAUGCUG against RFX8: the seed-corrected z-score is 0.126.

In the case of AAUUGUCGUAGUCAGUAUC against PAEP, the seed-corrected z-score is -0.99.
